{
  "source": "PubChem BioAssay AID743126",
  "about": "(The Scripps Research Institute Molecular Screening Center, 2013)",
  "note": "The campaign covered roughly 370,000 compounds. About 2,100 (0.57%) were called active.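 Rule for the calls: active = inhibition above mean plus 3 SD of compounds lying within the high and low control bounds (cut at about 19% in these data); inactive = the rest.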 The full list was thinned out, with actives kept by preference.",
  "data": [
    {"molecular_target": "Group 3 secretory phospholipase A2 (Homo sapiens) (UniProt Q9NZ20)", "sequence (Q9NZ20 whole entry, looked up)": "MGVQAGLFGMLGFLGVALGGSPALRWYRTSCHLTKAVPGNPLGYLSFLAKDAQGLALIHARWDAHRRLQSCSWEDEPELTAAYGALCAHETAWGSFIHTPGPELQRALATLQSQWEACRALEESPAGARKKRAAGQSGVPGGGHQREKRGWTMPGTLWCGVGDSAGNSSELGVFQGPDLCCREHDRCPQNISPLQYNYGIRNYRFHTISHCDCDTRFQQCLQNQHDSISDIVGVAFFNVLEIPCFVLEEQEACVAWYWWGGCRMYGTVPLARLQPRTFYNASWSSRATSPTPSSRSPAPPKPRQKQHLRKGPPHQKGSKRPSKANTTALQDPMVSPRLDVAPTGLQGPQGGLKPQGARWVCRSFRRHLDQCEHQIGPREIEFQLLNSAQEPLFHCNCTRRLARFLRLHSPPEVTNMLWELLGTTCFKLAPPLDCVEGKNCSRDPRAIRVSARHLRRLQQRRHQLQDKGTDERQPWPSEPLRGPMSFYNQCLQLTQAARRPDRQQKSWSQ", "test": "human group III sPLA2 inhibitors, primary screen, biochemical, QFRET, BODIPY PC-A2 liposome substrate (AID 743126);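 note: 0% = median of test compound wells and 100% = no enzyme DMSO wells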", "settings": "QFRET BODIPY PC-A2 liposome hydrolysis, fluorescence; at 12.2 µM; hits give high values", "values": [
      {"smiles": "CC[C@]1(O)C[C@@H]2CN(CCc3c([nH]c4ccccc34)[C@@](C(=O)OC)(c3cc4c(cc3OC)N(C)[C@H]3[C@@](O)(C(=O)OC)[C@H](OC(C)=O)[C@]5(CC)C=CCN6CC[C@]43[C@@H]65)C2)C1", "inhibition": "24.8% (active)"},
      {"smiles": "COC(=O)C[C@@H]1CC[C@@H]2[C@@H](COc3ccc(NC(=O)Nc4ccc(F)c(F)c4)cc3C(=O)N2C)O1", "inhibition": "-13.5% (inactive)"},
      {"smiles": "CCOc1ccc(N2CC(C(=O)NCc3ccccn3)CC2=O)cc1", "note": "(centres undefined)", "inhibition": "0.93% (inactive)"},
      {"smiles": "C[C@@H]1ON(C)[C@H]2C[C@H]3c4[nH]c5cccc(-c6ccc7c(c6)OCO7)c5c4CCN3C[C@@H]12", "inhibition": "-5.9% (inactive)"},
      {"smiles": "COC(=O)C1CN(Cc2ccc(F)cc2)CCS(=O)(=O)N1Cc1ccc(Cl)cc1", "note": "(centres undefined)", "inhibition": "0.13% (inactive)"},
      {"smiles": "O=C(C1CCCN1S(=O)(=O)c1ccccc1)N1CCc2ccccc2C1", "note": "(centres undefined)", "inhibition": "-2.35% (inactive)"},
      {"smiles": "CN(C)S(=O)(=O)c1cccc(NC(=O)COC(=O)/C=C/c2cccs2)c1", "inhibition": "-11.5% (inactive)"},
      {"smiles": "Cc1ccc(NC(=O)Nc2cc(C)nn2-c2ccccc2)cc1", "inhibition": "3.2% (inactive)"},
      {"smiles": "CCOc1ccc(/C=N\\NC(=O)c2c(C)nc3cc(C)ccn23)cc1", "inhibition": "1.86% (inactive)"},
      {"smiles": "CC[C@]1(O)CC2CN(CCc3c([nH]c4ccccc34)[C@@](C(=O)OC)(c3cc4c(cc3OC)N(C=O)[C@H]3[C@@](O)(C(=O)OC)[C@H](OC(C)=O)[C@]5(CC)C=CCN6CC[C@]43[C@@H]65)C2)C1", "note": "(some centres undefined)", "inhibition": "13.5% (inactive)"},
      {"smiles": "Cc1ccc(Nc2ccccc2N)cc1", "inhibition": "-1.96% (inactive)"},
      {"smiles": "CN(C)S(=O)(=O)c1cccc(C(=O)N/N=C\\c2ccco2)c1", "inhibition": "1.45% (inactive)"},
      {"smiles": "CCOc1ccc(Br)cc1S(=O)(=O)Nc1cccc(S(=O)(=O)N(CC)CC)c1", "inhibition": "-8.7% (inactive)"},
      {"smiles": "O=[N+]([O-])c1ccccc1S(=O)(=O)Nc1cccc2cccnc12", "inhibition": "6.98% (inactive)"},
      {"smiles": "O=C(NCC(=O)N1CCN(c2ncc(C(F)(F)F)cc2Cl)CC1)c1ccc(Br)o1", "inhibition": "-1.88% (inactive)"},
      {"smiles": "N#Cc1ccccc1OC[C@@H](O)CN1CCC(C(O)(c2ccccc2)c2ccccc2)CC1", "inhibition": "-25.3% (inactive)"},
      {"smiles": "COc1ccc(-n2c(SCC(=O)Nc3ccccc3-c3ccccc3)nnc2-c2cccnc2)cc1", "inhibition": "-5.21% (inactive)"},
      {"smiles": "CCCCOc1ccc(CSC(=N)N)cc1[N+](=O)[O-]", "inhibition": "34.6% (active)"},
      {"smiles": "Cc1cccc(C(=O)NC(=S)N(C)C2CCCCC2)c1", "inhibition": "7.08% (inactive)"},
      {"smiles": "O=C(OC12CCCN(C1)/C(=C/c1cccnc1)C2)C1CCCC1", "note": "(centres undefined)", "inhibition": "-0.59% (inactive)"},
      {"smiles": "O=C(c1ccc2c(c1)C(=O)N(Cc1ccncc1)C2=O)N1CCN(S(=O)(=O)c2ccc(OC(F)(F)F)cc2)CC1", "inhibition": "0.57% (inactive)"},
      {"smiles": "CN(C)C(=S)Nc1ccc(Br)cc1Cl", "inhibition": "1.77% (inactive)"},
      {"smiles": "CCCCNC(=O)C[C@H]1C[C@@]2(C(=O)OC)C(=C[C@H](COCc3ccccc3)O[C@@H]2C)N(Cc2ccc(Cl)cc2Cl)C1=O", "inhibition": "-3.1% (inactive)"},
      {"smiles": "COc1ccccc1NC(=O)COC(=O)COc1ccccc1F", "inhibition": "-4.78% (inactive)"},
      {"smiles": "S=C(NNC(=S)NC1CC2CCC1C2)NC1CC2C=CC1C2", "note": "(centres undefined)", "inhibition": "19.5% (active)"},
      {"smiles": "Cc1ccc(Cn2cc(COC(=O)N(C)Cc3ccccc3)nn2)cc1", "inhibition": "-5.61% (inactive)"},
      {"smiles": "C/C(=N\\NC(=O)CSc1nc2ccccc2c(=O)n1-c1ccccc1C)c1cccs1", "inhibition": "25.2% (active)"},
      {"smiles": "O=C(COC(=O)c1ccccn1)NNC(=O)c1ccc(Br)cc1", "inhibition": "-1.11% (inactive)"},
      {"smiles": "Cc1cc(NS(=O)(=O)c2ccc(NC(=O)CSc3nnc(SCc4ccc(F)cc4)s3)cc2)nc(C)n1", "inhibition": "-29.3% (inactive)"},
      {"smiles": "Cc1nc(NC(=O)c2ccc3c(c2)OCCO3)ccc1Br", "inhibition": "4.96% (inactive)"},
      {"smiles": "COc1ccc(C(=O)NC(=S)NNC(=O)c2c(-c3ccccc3)noc2C)cc1", "inhibition": "19.5% (active)"},
      {"smiles": "C[C@H](C(=O)N(C)c1ccccc1)[C@@H](O)c1ccc(Cl)cc1", "inhibition": "-2.63% (inactive)"},
      {"smiles": "O=C(NNC(=S)Nc1ccc(Br)cc1Cl)c1ccco1", "inhibition": "26.4% (active)"},
      {"smiles": "C=C(C)C#CC(Cc1ccccc1)NCC1CC1", "note": "(centres undefined)", "inhibition": "4.73% (inactive)"},
      {"smiles": "C=CCN1C(=O)[C@H](CC(=O)N2CCN(C(=O)OCC)CC2)[C@@]2(C(=O)OCC)CCCC=C12", "inhibition": "-3.08% (inactive)"},
      {"smiles": "Cc1ccc(CC2(C)C(=O)Nc3ccc(OC(F)(F)F)cc32)cc1", "note": "(centres undefined)", "inhibition": "-5.51% (inactive)"},
      {"smiles": "COC(=O)c1ccc2nc(-c3ccccc3)c(Cc3ccc(OC)cc3C)n2c1", "inhibition": "-8.3% (inactive)"},
      {"smiles": "COc1ccc2c(c1)CN1CN(CCc3ccccc3)S(=O)(=O)CC21", "note": "(centres undefined)", "inhibition": "1.49% (inactive)"},
      {"smiles": "CCC(=O)OCCCN1C(=O)CCC12CCC(c1ccccc1)CC2", "note": "(centres undefined)", "inhibition": "-0.68% (inactive)"},
      {"smiles": "CCCCCCCCCCOC(=O)C[N+](C)(C)CC1CCCCC1O", "note": "(centres undefined)", "inhibition": "19.3% (active)"},
      {"smiles": "C=CCN1C(=O)[C@@H](CC(=O)NCCCOCCCC)[C@]2(C(=O)OCC)CCCCC/C=C/12", "inhibition": "-8.97% (inactive)"},
      {"smiles": "O=C(NC1CCCC1)C1CSCCS(=O)(=O)N1Cc1ccccc1", "note": "(centres undefined)", "inhibition": "2.48% (inactive)"},
      {"smiles": "CCCCC(=O)N[C@@H]1CC[C@@]23CCCN2C(=O)CCC[C@H]3[C@H]1C", "inhibition": "7.19% (inactive)"},
      {"smiles": "O=C(NN=Cc1ccco1)C(=O)Nc1ccc(Cl)c([N+](=O)[O-])c1", "inhibition": "3.31% (inactive)"},
      {"smiles": "COC[C@@H]1CCCN1c1ccc2c(c1)O[C@H](C)CCN(C1CC1)S2(=O)=O", "inhibition": "-5.4% (inactive)"},
      {"smiles": "O=C(NNC(=O)C1C2CCC(C2)C1C(=O)O)c1ccc(Cl)cc1", "note": "(centres undefined)", "inhibition": "4.75% (inactive)"},
      {"smiles": "Cc1cccc(C)c1NC(=O)CN1C(=O)C(C)Oc2ccccc21", "note": "(centres undefined)", "inhibition": "20.8% (active)"},
      {"smiles": "COc1ccc(C(=O)Nc2sc(C)c(C)c2CN2CCOCC2)cc1", "inhibition": "21.9% (active)"},
      {"smiles": "CSc1ccc(C=Nn2c(-c3ccc(F)cc3)n[nH]c2=S)cc1", "inhibition": "6.63% (inactive)"},
      {"smiles": "COc1cc(C(=O)NNC(=O)c2ccc(S(=O)(=O)N3CCCCC3)cc2)cc(OC)c1OC", "inhibition": "-8.86% (inactive)"},
      {"smiles": "CS(=O)(=O)c1sc(C(=O)NC(=S)Nc2ccc(OC(F)(F)F)cc2)c2c1C=CCC2", "inhibition": "9.81% (inactive)"},
      {"smiles": "O=C(COC(=O)c1ccccc1Cl)NC1CCCCCCC1", "inhibition": "5.22% (inactive)"},
      {"smiles": "CC(=O)c1ccc(Nc2nc(C(N)c3ccccc3Cl)cs2)cc1", "note": "(centres undefined)", "inhibition": "-4.25% (inactive)"},
      {"smiles": "CC(=O)N1CCCN(C2=Nc3ccccc3Sc3ccccc32)CC1", "inhibition": "-5.38% (inactive)"}
    ]}
  ]
}
